# Experimental data taken from PubChem BioAssay AID2603 (Johns Hopkins Ion Channel Center, 2010).
# Results with a measured potency or affinity are listed apart. The source made the active and inactive calls.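 How the source made its calls: active means a compound that raises KCNQ2 potassium channel current at -35 mV at one or more tested doses; inactive means no rise at any dose.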
# Target: Potassium voltage-gated channel subfamily KQT member 2 (Rattus norvegicus) (UniProt O88943)
# Test: potentiation of rat KCNQ2 current – cell-based, automated electrophysiology, mechanism study for KCNQ2 potentiator project, dose response (AID 2603)
# Conditions: KCNQ2-CHO cells, automated patch clamp current potentiation; at 30 µM (top of the series)
# Potassium voltage-gated channel subfamily KQT member 2 (Rattus norvegicus), sequence (O88943 whole entry, looked up): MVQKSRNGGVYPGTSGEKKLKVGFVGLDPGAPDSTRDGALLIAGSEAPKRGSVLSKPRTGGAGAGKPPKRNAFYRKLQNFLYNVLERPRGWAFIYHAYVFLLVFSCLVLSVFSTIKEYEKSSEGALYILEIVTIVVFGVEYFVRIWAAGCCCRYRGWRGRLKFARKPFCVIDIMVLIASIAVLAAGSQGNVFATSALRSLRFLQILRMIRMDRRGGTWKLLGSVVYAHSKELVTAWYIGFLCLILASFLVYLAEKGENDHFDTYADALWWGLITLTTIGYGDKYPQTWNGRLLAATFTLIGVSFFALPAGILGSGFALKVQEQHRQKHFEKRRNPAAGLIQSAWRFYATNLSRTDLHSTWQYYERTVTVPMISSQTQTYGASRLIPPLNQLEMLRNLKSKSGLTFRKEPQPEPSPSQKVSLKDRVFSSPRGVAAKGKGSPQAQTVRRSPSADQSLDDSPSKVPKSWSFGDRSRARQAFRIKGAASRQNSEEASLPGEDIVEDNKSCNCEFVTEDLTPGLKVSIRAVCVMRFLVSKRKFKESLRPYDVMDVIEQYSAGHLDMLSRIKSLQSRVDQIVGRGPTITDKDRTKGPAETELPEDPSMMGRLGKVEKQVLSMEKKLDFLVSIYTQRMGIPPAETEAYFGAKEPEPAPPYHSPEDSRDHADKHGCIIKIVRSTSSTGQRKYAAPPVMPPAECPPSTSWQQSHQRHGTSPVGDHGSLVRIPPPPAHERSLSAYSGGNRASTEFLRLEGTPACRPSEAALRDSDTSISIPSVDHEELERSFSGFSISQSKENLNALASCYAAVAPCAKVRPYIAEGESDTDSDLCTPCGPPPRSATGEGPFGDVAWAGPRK
SMILES,outcome,potentiation
CCCCCC/C(C)=C1/SC(=S)NC1=O,inactive,
Cc1nn(-c2cccc(C(F)(F)F)c2)c(Cl)c1/C=N/Nc1cccc(C(=O)O)c1,inactive,
COc1ccc(C(=O)CCS(=O)(=O)c2ccc(F)cc2)cc1OC,inactive,
Cc1ccc(C(=O)NC2(O)C(=O)c3ccccc3C2=O)cc1C,inactive,
CC1=C(C)/C(=N\OS(=O)(=O)c2ccccc2)C=CC1=O,inactive,
S=C(NCCc1cccc(Cl)c1)NCc1ccccc1,inactive,
COc1cc(C)c(C(=O)Oc2cc(C)c(C(=O)O)c(O)c2)c(O)c1,,72.4
Nc1cc(N2CCCCC2)c(Cl)cc1[N+](=O)[O-],inactive,
O=c1c(O)c(-c2cccs2)oc2ccc(Cl)cc12,inactive,
O=C(O)c1cc(NN=C2c3ccccc3-c3ccccc32)ccc1Cl,,81.9
CC1(C)CCc2cc(-c3ccn(S(=O)(=O)c4ccccc4Cl)n3)ccc2O1,inactive,
CC(C)c1ccc2nc(NC(=O)C3CC3)sc2c1,inactive,
O=C(Cc1ccccc1)Nc1cccc(N2CCCC2)c1,inactive,
Cc1ccc(C(C2=C(O)CC(C)(C)CC2=O)C2C(=O)CC(C)(C)CC2=O)o1 (configuration not stated),inactive,
CCC(O)(CC)C(=O)N(Nc1ccc(C)cc1)c1ccc(C)cc1,,62.7
Oc1c(Br)cc(Br)cc1C=Nc1ccc2[nH]ncc2c1,inactive,
CC1=C(C(=O)OCC2CCCCC2)C(c2cccc(O)c2)NC(=O)N1 (configuration not stated),,57
